Experimental findings from publication PMC7862700, “An all-to-all approach to the identification of sequence-specific readers for epigenetic DNA modifications on cytosine” are described below.

Holding throughout (assay): DAPPL (digital affinity profiling via proximity ligation, sequencing); 10 mM Tris-HCl pH 7.5, 50 mM NaCl, 1 mM DTT, 4% glycerol, room temperature, 30 min; GST-TFs on glutathione beads, 16-mer random dsDNA library, 0.1% formaldehyde crosslink after washing; high values mean tight binding
What all share (details): protein: recombinant; tags: N-terminal GST; dsDNA, one strand shown

The target in one assay is T1, ERF (Homo sapiens, UniProt P50548 1-548).
T1 sequence: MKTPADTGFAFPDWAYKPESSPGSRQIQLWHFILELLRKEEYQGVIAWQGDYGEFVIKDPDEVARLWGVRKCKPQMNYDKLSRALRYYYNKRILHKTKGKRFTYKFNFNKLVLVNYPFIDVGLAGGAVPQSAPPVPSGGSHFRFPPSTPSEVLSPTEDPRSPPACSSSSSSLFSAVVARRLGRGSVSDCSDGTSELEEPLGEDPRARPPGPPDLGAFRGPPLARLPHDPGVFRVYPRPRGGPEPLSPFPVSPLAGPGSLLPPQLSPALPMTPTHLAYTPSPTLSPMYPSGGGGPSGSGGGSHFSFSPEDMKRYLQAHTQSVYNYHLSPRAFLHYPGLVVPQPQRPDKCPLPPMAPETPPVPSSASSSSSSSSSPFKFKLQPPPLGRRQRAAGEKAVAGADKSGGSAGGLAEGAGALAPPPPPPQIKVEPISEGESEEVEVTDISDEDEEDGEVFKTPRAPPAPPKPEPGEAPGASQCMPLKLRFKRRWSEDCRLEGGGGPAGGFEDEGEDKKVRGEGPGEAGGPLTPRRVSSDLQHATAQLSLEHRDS
The procedure, abridged:
(§1)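 Yeast served to express human transcription factors as GST fusions, which were then captured on glutathione beads and labelled with DNA barcodes. Pooled with a tag-only sample, they were incubated with 200 nmole of a 16-mer random double-stranded DNA library for 30 min at room temperature in Tris/NaCl/DTT/glycerol buffer, washed, crosslinked with 0.1% formaldehyde, ligated by proximity, amplified by PCR and sequenced. Dividing each hexamer's read frequency for a factor by its frequency for the tag-only sample gives the binding signal.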

Another assay concerns the target T2, ETV3L (Homo sapiens, UniProt Q6ZN32 1-361).
T2 sequence: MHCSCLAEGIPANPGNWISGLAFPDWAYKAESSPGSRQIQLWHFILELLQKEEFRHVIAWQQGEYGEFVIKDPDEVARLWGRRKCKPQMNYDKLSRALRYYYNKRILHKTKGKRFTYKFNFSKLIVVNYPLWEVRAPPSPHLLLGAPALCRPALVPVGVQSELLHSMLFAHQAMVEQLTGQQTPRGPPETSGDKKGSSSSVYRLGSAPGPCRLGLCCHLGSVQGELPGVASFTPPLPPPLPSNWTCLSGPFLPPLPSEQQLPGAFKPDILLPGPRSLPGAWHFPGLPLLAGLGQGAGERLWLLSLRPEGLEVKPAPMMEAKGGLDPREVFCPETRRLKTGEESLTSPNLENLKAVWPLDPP
The procedure, abridged: as §1

Another assay has as its target T3, ETS2 (Homo sapiens, UniProt P15036 1-469).
T3 sequence: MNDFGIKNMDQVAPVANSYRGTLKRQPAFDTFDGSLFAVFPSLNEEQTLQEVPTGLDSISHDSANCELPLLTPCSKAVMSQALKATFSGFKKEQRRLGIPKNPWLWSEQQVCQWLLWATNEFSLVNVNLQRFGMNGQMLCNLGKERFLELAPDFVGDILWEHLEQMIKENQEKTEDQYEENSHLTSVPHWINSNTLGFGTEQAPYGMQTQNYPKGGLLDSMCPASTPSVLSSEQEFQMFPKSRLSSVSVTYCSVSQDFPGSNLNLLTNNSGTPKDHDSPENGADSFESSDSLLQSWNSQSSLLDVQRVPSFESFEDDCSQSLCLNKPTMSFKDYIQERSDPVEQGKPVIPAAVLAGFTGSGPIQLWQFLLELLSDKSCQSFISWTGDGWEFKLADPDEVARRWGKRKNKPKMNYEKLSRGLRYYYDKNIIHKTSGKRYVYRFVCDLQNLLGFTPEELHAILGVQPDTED
In short, it runs like this:
as §1

For a further assay, the target named is T4, SPDEF (Homo sapiens, UniProt O95238 1-335).
T4 sequence: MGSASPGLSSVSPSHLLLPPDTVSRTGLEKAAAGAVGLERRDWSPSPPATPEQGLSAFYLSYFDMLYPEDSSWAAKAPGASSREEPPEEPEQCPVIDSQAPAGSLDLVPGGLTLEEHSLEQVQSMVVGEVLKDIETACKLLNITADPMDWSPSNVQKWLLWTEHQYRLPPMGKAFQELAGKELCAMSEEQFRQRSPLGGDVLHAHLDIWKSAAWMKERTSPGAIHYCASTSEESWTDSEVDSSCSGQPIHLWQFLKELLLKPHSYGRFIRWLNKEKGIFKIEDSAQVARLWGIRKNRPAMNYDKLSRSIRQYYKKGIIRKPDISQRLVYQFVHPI
In short, it runs like this:
as §1

The target of a further assay is T5, ETV7 (Homo sapiens, UniProt Q9Y603 1-341).
T5 sequence: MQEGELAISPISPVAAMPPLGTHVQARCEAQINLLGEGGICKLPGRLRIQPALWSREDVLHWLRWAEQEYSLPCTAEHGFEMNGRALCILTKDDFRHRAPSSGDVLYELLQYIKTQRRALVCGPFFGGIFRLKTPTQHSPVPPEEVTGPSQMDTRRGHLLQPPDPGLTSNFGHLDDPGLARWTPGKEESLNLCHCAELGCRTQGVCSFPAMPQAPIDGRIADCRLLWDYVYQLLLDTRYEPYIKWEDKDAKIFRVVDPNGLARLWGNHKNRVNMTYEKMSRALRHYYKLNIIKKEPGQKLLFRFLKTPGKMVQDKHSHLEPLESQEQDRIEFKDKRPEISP
The procedure, abridged: as §1

The target in the next assay is T6, ELF5 (Homo sapiens, UniProt Q9UKW6-2 1-255).
T6 sequence: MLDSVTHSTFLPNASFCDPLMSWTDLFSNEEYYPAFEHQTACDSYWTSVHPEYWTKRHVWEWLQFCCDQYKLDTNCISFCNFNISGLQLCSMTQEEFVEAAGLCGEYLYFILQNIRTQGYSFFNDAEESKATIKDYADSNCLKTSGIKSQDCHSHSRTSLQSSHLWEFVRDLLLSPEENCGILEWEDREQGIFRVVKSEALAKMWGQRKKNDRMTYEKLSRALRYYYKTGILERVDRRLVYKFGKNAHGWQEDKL
In short, it runs like this:
as §1

The target in the next assay is T7, ETV3 (Homo sapiens, UniProt P41162-2 1-143).
T7 sequence: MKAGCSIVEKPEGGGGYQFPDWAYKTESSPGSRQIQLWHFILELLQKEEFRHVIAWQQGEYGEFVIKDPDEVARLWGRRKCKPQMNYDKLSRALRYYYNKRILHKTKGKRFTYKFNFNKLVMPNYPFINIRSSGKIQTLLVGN
In short, it runs like this:
as §1

For another assay, the target named is ETV6 (Homo sapiens, UniProt P41212 1-452). The procedure, abridged:
as §1

Chain of ETV6 (P41212 whole entry): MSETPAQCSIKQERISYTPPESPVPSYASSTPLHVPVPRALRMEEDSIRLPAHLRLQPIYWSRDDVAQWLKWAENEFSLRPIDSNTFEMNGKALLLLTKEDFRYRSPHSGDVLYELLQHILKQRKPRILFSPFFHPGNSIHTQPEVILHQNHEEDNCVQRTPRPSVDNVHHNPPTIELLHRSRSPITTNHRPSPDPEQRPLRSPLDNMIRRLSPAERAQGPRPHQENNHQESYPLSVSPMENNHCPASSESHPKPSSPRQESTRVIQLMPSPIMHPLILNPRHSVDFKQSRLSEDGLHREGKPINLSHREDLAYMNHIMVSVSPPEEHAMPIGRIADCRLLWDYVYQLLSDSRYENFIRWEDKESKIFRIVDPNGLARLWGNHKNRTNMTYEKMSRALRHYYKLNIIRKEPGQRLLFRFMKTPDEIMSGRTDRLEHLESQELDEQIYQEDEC

CACCCC: the binding signal was 1.36 fold enrichment (6-mer frequency, TF over GST control) with ERF; 1.34 fold enrichment (6-mer frequency, TF over GST control) with ETV3L; 1.22 fold enrichment (6-mer frequency, TF over GST control) in the assay with ETS2; 1.24 fold enrichment (6-mer frequency, TF over GST control) in the assay with SPDEF; 1.11 fold enrichment (6-mer frequency, TF over GST control) with ETV7; 1.16 fold enrichment (6-mer frequency, TF over GST control) with ELF5. Also, the binding signal in the assay with ETV3 was 1.27 fold enrichment (6-mer frequency, TF over GST control); with ETV6, 1.14 fold enrichment (6-mer frequency, TF over GST control).

For TTGCAG, the binding signal in the assay with ERF is 1.24 fold enrichment (6-mer frequency, TF over GST control); in the assay with ETV3L it was 1.11 fold enrichment (6-mer frequency, TF over GST control); with ETS2, 1.19 fold enrichment (6-mer frequency, TF over GST control); with SPDEF, 1.14 fold enrichment (6-mer frequency, TF over GST control); with ETV7 it was 1.13 fold enrichment (6-mer frequency, TF over GST control); with ELF5 it was 1.08 fold enrichment (6-mer frequency, TF over GST control). Besides, the binding signal with ETV3 was 1.1 fold enrichment (6-mer frequency, TF over GST control); in the assay with ETV6, 1.12 fold enrichment (6-mer frequency, TF over GST control).

With CTTGTC, the binding signal with ERF is 1.44 fold enrichment (6-mer frequency, TF over GST control); with ETV3L, 1.25 fold enrichment (6-mer frequency, TF over GST control); with ETS2 it was 1.24 fold enrichment (6-mer frequency, TF over GST control); with SPDEF it was 1.35 fold enrichment (6-mer frequency, TF over GST control); with ETV7, 1.25 fold enrichment (6-mer frequency, TF over GST control); with ELF5, 1.3 fold enrichment (6-mer frequency, TF over GST control). Besides, the binding signal in the assay with ETV3 was 1.31 fold enrichment (6-mer frequency, TF over GST control); with ETV6, 1.25 fold enrichment (6-mer frequency, TF over GST control).

As for ATTAGC, the binding signal with ERF is 1.09 fold enrichment (6-mer frequency, TF over GST control); with ETV3L, 1.13 fold enrichment (6-mer frequency, TF over GST control); in the assay with ETS2 it was 1.13 fold enrichment (6-mer frequency, TF over GST control); in the assay with SPDEF, 1.09 fold enrichment (6-mer frequency, TF over GST control); with ETV7 it was 1.17 fold enrichment (6-mer frequency, TF over GST control); with ELF5, 1.1 fold enrichment (6-mer frequency, TF over GST control). For the same sequence, the binding signal in the assay with ETV3 was 1.16 fold enrichment (6-mer frequency, TF over GST control); with ETV6, 1.1 fold enrichment (6-mer frequency, TF over GST control).

With TGTTTA, the binding signal is 1.22 fold enrichment (6-mer frequency, TF over GST control) with ERF; 1.2 fold enrichment (6-mer frequency, TF over GST control) in the assay with ETV3L; 1.13 fold enrichment (6-mer frequency, TF over GST control) with ETS2; 1.17 fold enrichment (6-mer frequency, TF over GST control) with SPDEF; 1.3 fold enrichment (6-mer frequency, TF over GST control) with ETV7; 1.19 fold enrichment (6-mer frequency, TF over GST control) with ELF5. Also, the binding signal in the assay with ETV3 is 1.12 fold enrichment (6-mer frequency, TF over GST control); in the assay with ETV6 it was 1.19 fold enrichment (6-mer frequency, TF over GST control).

For ACACAT, the binding signal was 1.29 fold enrichment (6-mer frequency, TF over GST control) with ERF; 1.23 fold enrichment (6-mer frequency, TF over GST control) in the assay with ETV3L; 1.27 fold enrichment (6-mer frequency, TF over GST control) with ETS2; 1.31 fold enrichment (6-mer frequency, TF over GST control) in the assay with SPDEF; 1.27 fold enrichment (6-mer frequency, TF over GST control) in the assay with ETV7; 1.23 fold enrichment (6-mer frequency, TF over GST control) in the assay with ELF5. Further, the binding signal in the assay with ETV3 is 1.2 fold enrichment (6-mer frequency, TF over GST control); with ETV6, 1.22 fold enrichment (6-mer frequency, TF over GST control).

As to AGAAGC, the binding signal was 1.11 fold enrichment (6-mer frequency, TF over GST control) with ERF; 1.17 fold enrichment (6-mer frequency, TF over GST control) in the assay with ETV3L; 1.09 fold enrichment (6-mer frequency, TF over GST control) with ETS2; 1.15 fold enrichment (6-mer frequency, TF over GST control) with SPDEF; 1.23 fold enrichment (6-mer frequency, TF over GST control) with ETV7; 1.18 fold enrichment (6-mer frequency, TF over GST control) with ELF5. In addition, the binding signal with ETV3 was 1.23 fold enrichment (6-mer frequency, TF over GST control); in the assay with ETV6 it was 1.14 fold enrichment (6-mer frequency, TF over GST control).

For the sequence CAAATT, the binding signal with ERF was 1.17 fold enrichment (6-mer frequency, TF over GST control); with ETV3L, 1.18 fold enrichment (6-mer frequency, TF over GST control); with ETS2, 1.17 fold enrichment (6-mer frequency, TF over GST control); with SPDEF, 1.12 fold enrichment (6-mer frequency, TF over GST control); with ETV7 it was 1.14 fold enrichment (6-mer frequency, TF over GST control); with ELF5, 1.1 fold enrichment (6-mer frequency, TF over GST control). The binding signal was 1.13 fold enrichment (6-mer frequency, TF over GST control) in the assay with ETV3 and 1.1 fold enrichment (6-mer frequency, TF over GST control) with ETV6.
